Experimental findings from PubChem BioAssay AID720504 (National Center for Advancing Translational Sciences (NCATS), 2013) are described below.

The campaign covered roughly 360,000 compounds. About 10,000 (2.8%) were called active. Not shown: some 4% with an inconclusive outcome. What follows is part of a selection rich in actives, with near analogues and random picks from the rest. Unmarked numbers belong to inactive results. Calls follow the shape of the dose curve; as a rule, active = well fitted inhibition curve with a large enough effect; inconclusive = small, poorly fitted or top-dose-only effect; inactive = flat fitted curve, though single readings scatter.
% is scaled to controls: 0 for no effect and ±100 for the full control effect; potency is read from the fitted curve at half-maximal effect.

For the experiment, the target named is Serine/threonine-protein kinase PLK1 (Homo sapiens) (UniProt P53350). Description: qHTS for Inhibitors of PLK1-PDB (polo-like kinase 1 - polo-box domain): Primary Screen. Also: nearly all actives have a fitted effect of over 65% in size. As to max response, negative = inhibition: series mostly up to about 57 µM. The settings on record: Plk1 PBD binding of FITC phosphopeptide, fluorescence polarization. From the text: The polo-like kinase 1 (Plk1) is a member of a conserved subfamily of serine / threonine protein kinases that plays a pivotal roles in cell proliferation. It has a C-terminal non-catalytic region called the polo-box domain (PBD) that plays a crucial role in the subcellular localization of the Plk1. […] Furthermore, depletion of the overexpressed Plk1 by RNAi efficiently induces apoptotic cell death in cancer and reduces tumor growth in mouse xenograft models. Thus, targeting Plk1 is an appealing strategy for anti-cancer therapy. Therefore, this project aimed to screen the Molecular Libraries Small Molecule Repository (MLSMR) using a novel approach to find inhibitors that target the Plk1 PBD instead of the conventional N-terminal catalytic domain. This project employed a fluorescence polarization (FP) assay using a FITC-conjugated phospho-9-mer (p-9-mer) peptide and purified human Plk1 PBD protein. The identified small molecule inhibitors of Plk1 PBD can then further be developed into useful tools for biomedical and clinical research that complements or replaces current relevant disease therapy. NIH Chemical Genomics Center [NCGC] NIH Molecular Libraries Probe Centers Network [MLPCN] MLPCN Grant: MH100728 Assay Submitter (PI): Kyung Lee, NCI
Serine/threonine-protein kinase PLK1 (Homo sapiens), sequence (P53350 whole entry, looked up, the tested form may be a part): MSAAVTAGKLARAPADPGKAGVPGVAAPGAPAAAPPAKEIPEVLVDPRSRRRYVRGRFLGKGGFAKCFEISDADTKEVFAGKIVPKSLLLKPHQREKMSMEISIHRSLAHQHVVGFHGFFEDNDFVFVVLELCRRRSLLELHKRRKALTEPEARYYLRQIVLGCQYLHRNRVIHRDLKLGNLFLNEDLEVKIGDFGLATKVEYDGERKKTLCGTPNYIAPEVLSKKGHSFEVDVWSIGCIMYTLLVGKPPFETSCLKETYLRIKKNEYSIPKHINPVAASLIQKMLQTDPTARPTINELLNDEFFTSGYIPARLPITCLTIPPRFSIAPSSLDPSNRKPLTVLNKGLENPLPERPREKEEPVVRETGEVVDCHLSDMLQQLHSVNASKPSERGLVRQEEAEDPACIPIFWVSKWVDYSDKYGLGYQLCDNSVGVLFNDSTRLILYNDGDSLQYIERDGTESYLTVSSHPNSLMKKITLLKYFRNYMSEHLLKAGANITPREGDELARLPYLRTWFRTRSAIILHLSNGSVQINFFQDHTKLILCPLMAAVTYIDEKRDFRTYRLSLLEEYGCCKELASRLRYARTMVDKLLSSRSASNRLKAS
Four microliter of 25 nM FITC-p-9-mer + 60 nM Plk1 PBD in buffer solution (final concentrations 25 nM and 60 nM respectively) or 4 uL of 25 nM FITC-p-9-mer (final concentration 25 nM) in buffer will be dispensed into a 1,536 Greiner medium-binding black solid plate. Small molecules at final concentrations of 18 nM to 57 uM and positive control phospho-9-mer (sequence: Ac-PPLHSpTAI-NH2) at final concentrations 26 nM to 57 uM and phospho-13-mer (sequence: Ac-[…]pTAI-NH2) at final concentrations of 1 nM to 2.3 uM will be pin-transferred (23 nL) to the plate via a Kalypsys pin-tool robotics equipped with a 1,536-pin array. The reaction plate will be centrifuged for 1 min at 1000 rpm and incubated at room temperature for 10 min. The FITC fluorescence signals will be read using the PerkinElmer ViewLux plate reader at 480 / 20 nm excitation and 540 / 20 nm S and P polarization emission wavelengths. Reagent bottles will be kept submerged into 4 °C recirculating chiller bath and all liquid lines will be covered with aluminum foil to minimize degradation. Library plates will be screened starting from the lowest to the highest concentrations to minimize compound carryover. Vehicle only plates, with DMSO being pin-transferred instead of compound solutions, will be included regularly throughout the screen to record any systematic shifts in assay signal.
Turning to `COc1ccc(C(CNC(=O)c2ccc(OCc3cscn3)cc2)N2CCCC2)cc1` (centres undefined), the max response, negative = inhibition is 3.78%.

With `Cc1cc(C)c2cc(C#N)c(N3CCNCC3)nc2c1`, the max response, negative = inhibition was -8.16%.

As to `CC(=O)Nc1cc(-c2ccc(N3CCN(C)CC3)cc2)cn2c(-c3ccc(F)cc3)cnc12`, the max response, negative = inhibition is 1.71%.

For the compound `O=S1(=O)CC(N2CCN(CCO)CC2)CN1Cc1cn(Cc2ccc(Cl)cc2)nn1` (centres undefined), the max response, negative = inhibition was -4.51%.

Turning to `O=C(Cc1ccc(-c2ccccc2)cc1)NC(c1ccccc1)c1ccccc1`, the Potency is 21.2 µM (active).

As for `CCN(CC)C(=O)C1=C(C)N(Cc2ccc(OC)cc2)C(=O)C(CC(=O)NCc2ccco2)C1` (centres undefined), the max response, negative = inhibition is 5.53%.

Regarding `CNc1cncc(-c2ccc(NS(C)(=O)=O)cc2)n1`, the max response, negative = inhibition was 6.53%.

As for `O=C1C=C(c2ccc(Cl)cc2)C(=O)N1Nc1ccccc1`, the Potency is 6.7 µM (active).

In the case of `CCCc1ccc(C(O)c2ncc(-c3cccc(OC)c3)[nH]2)cc1` (centres undefined), the max response, negative = inhibition was -2.5%.

For the compound `CSc1ncnc2c1ncn2CCCNCC(C)c1ccccc1` (centres undefined), the max response, negative = inhibition is 1.77%.

Consider `CCOc1ccc(S(=O)(=O)NCCC(=O)NNC(=O)c2ccc(F)cc2)cc1`, for which the max response, negative = inhibition is -14.6%.

As for `Cc1c(C(=O)NCc2ccc(C#N)cc2)sc(=O)n1Cc1ccc(C(=O)N(C)C)cc1`, the max response, negative = inhibition was -10.6%.

Turning to `OCC[C@H]1C[C@@H](O)[C@H](O)[C@]2(OCCCc3ccccc32)O1`, the max response, negative = inhibition is -6.7%.

Take `O=C(c1ccc(S(=O)(=O)c2ccccc2)cc1)N1CCCCCC1`: the max response, negative = inhibition was -6.16%.

As for `Cc1cc2cc3n(c2nn1)N=C(Cl)CC3`, the max response, negative = inhibition is -3.02%.

`NS(=O)(=O)c1ccc(CCNC(=O)CN2C(=O)c3ccccc3S2(=O)=O)cc1`: the max response, negative = inhibition is -4.84%.

As for `CSc1ccccc1C(=O)NCc1ccccc1`, the max response, negative = inhibition was -11.2%.

Turning to `Cc1cccc(C)c1-n1nnnc1C(CCc1ccccc1)N1CCN(C/C=C/c2ccccc2)CC1` (centres undefined), the max response, negative = inhibition is -10.6%.

With `C[C@@H](NC(=O)OC(C)(C)C)c1nnc(S(=O)(=O)Cc2ccccc2)o1`, the Potency was 13.4 µM (active).

Turning to `COc1cccc(CNC(=O)c2cccnc2Sc2ccc(Cl)cc2)c1`, the max response, negative = inhibition is -0.639%.

`CCCC(=O)N1CCc2[nH]c3ccccc3c2C1`: the Potency was 26.7 µM (active).

On to `COc1cc(C(=S)NCc2ccccc2)cc(Br)c1O`, for which the Potency was 4.23 µM (active).

Consider `CCCN1CCN(CCCNC(=O)CN2C(=O)COc3ccccc32)CC1`, for which the max response, negative = inhibition is -2.49%.

`Nc1nc(SCC(=O)Nc2ccc(Cl)cc2C(F)(F)F)n[nH]1`: the max response, negative = inhibition was -8.67%.

Turning to `COc1ccc(S(=O)(=O)NCC(=O)NCc2cc(=O)n(C)c(=O)n2C)cc1F`, the max response, negative = inhibition was -15.2%.

Take `CCCCCC(O)(CCN1CCCCC1)c1ccccc1` (centres undefined): the max response, negative = inhibition is -0.139%.

Consider `Nc1ccc2nn(-c3ccc(Cl)cc3)nc2c1`, for which the max response, negative = inhibition was -7.93%.

On to `COc1ccc(C(CNC(=O)CSc2ccccc2)N2CCOCC2)cc1` (centres undefined), for which the max response, negative = inhibition was -29.4%.

For `CCOc1ccc(-c2nc(C)sc2CC(=O)O)cc1`, the max response, negative = inhibition was -0.634%.

For `O=C(Nc1ccc(Cl)c(C(F)(F)F)c1)C1Cc2c(-c3ccccc3Oc3ccccc3)ccnc2O1` (centres undefined), the max response, negative = inhibition is -6%.

On to `CC(=O)Nc1cncc(-c2ccccc2CO)n1`, for which the max response, negative = inhibition was 3.65%.

Turning to `O=C(Nc1cccc2ccccc12)c1[nH]c(-c2ccccc2)c2c1C(=O)N(C1CC1)C2=O`, the max response, negative = inhibition is -21.7%.

As for `Cc1c(NC(=O)CSc2nnc(-c3cccnc3)n2N)c(=O)n(-c2ccccc2)n1C`, the max response, negative = inhibition is -7.37%.

As to `CCOC(=O)C1=CC[C@@H](c2ccccc2)N(S(=O)(=O)c2ccc(C)cc2)[C@H]1c1cccc(OC)c1`, the max response, negative = inhibition is -10.4%.

Consider `COc1cc(C2/C(=C(\O)c3ccc4c(c3)CC(C)O4)C(=O)C(=O)N2c2nnc(C)s2)cc(OC)c1OC` (centres undefined), for which the Potency was 23.8 µM (active).

Consider `Cc1ccc(CC2(C)C(=O)Nc3ccc(OC(F)(F)F)cc32)cc1` (centres undefined), for which the max response, negative = inhibition is 0.395%.

In the case of `Cc1nnc(SCC(=O)N2CCOCC2)[nH]c1=O`, the max response, negative = inhibition is -7.51%.

`OCCc1ccc(NCCc2ccco2)cc1`: the max response, negative = inhibition was -4.52%.

Consider `O=c1oc2cc(O)ccc2cc1-c1ccc(F)cc1`, for which the Potency is 3.36 µM (active).

In the case of `COc1ccc([C@H]2N[C@]3(CCCN(CC4CCCCC4)C3=O)[C@H]3C(=O)N(C)C(=O)[C@@H]23)cc1`, the max response, negative = inhibition is -7.68%.

As to `CC1Cc2[nH][nH]c(=O)c2C(C2CC2)O1` (centres undefined), the max response, negative = inhibition was -23.1%.

With `CC(=O)CSc1nc(CCc2ccccc2)c(C#N)c(=O)[nH]1`, the max response, negative = inhibition is 5.25%.

With `COc1ccc(NC(=O)c2sc(=O)n(Cc3ccc(S(=O)(=O)N(C)C)cc3)c2C)cc1`, the max response, negative = inhibition is -0.145%.

For `Cc1ccc(S(=O)(=O)/N=C(/Nc2ccc3[nH]c(=O)[nH]c3c2)c2ccccc2)cc1`, the max response, negative = inhibition is -15.4%.
